In test [1] the test system is MKL-1. The experiment in a line: qHTS assay to identify novel small-molecules to repurpose for Merkel cell carcinoma treatment (AID 1296009). Also: nearly all actives have a fitted effect of over 60% in size. Also: potency is read from the fitted curve at half-maximal effect. The following applies: MCC and control cell lines, CellTiter-Glo viability, 72 h; series mostly up to 46 µM. In short, it runs like this:
(§1)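 Cells were treated for 72 hr at 37 degree celsius with compounds in 8- or 11-point dose response. Viability was read by CellTiter-Glo luminescence, normalized to no-cell (cytotoxicity) and DMSO controls.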
Background: qHTS replaces the single test concentration by a dilution series.

For test [2], the system named is NIH3T3. Described as above. To be noted: MCC and control cell lines, CellTiter-Glo viability, 72 h; at 44.8 µM (top of the series) unless noted. A digest of the protocol:
as §1
A general note: Cellular ATP, detected with luciferase, serves as a proxy for viable cell number.

The test system of test [3] is UISO. The description is as above. To be noted: MCC and control cell lines, CellTiter-Glo viability, 72 h; series mostly up to 46 µM. A digest of the protocol:
as §1

Test [4] deals with WaGa. The description is as above. To be noted: MCC and control cell lines, CellTiter-Glo viability, 72 h; series mostly up to 46 µM. A digest of the protocol:
as §1

Test [5] has as its system C33A. The experiment in a line: Primary qHTS to identify gynecologic anti-cancer compounds using libraries of approved drugs and bioactive compounds (AID 1345084). Also: nearly all actives have a fitted effect of over 55% in size. Also: potency is read from the fitted curve at half-maximal effect. The following applies: Gynecologic cancer cell panel viability, ATPlite luminescence, 48 h; series mostly up to 57.5 µM. A digest of the protocol: (§2)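 Cytotoxicity screen measuring ATP content by luciferase luminescence. Each compound is applied at five concentrations for 48 h at 37 C with 5% CO2.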

Test [6] concerns CASKI. The description is as above. To be noted: Gynecologic cancer cell panel viability, ATPlite luminescence, 48 h; series mostly up to 57.5 µM. A digest of the protocol: as §2
Test [7] deals with Es-2. The test is described as above. To be noted: Gynecologic cancer cell panel viability, ATPlite luminescence, 48 h; series mostly up to 57.5 µM. A digest of the protocol:
as §2

Test [8] concerns HeLa. The test is described as above. To be noted: Gynecologic cancer cell panel viability, ATPlite luminescence, 48 h; series mostly up to 57.5 µM. In short, it runs like this:
as §2

The test system of test [9] is Hek293T. Described as above. To be noted: Gynecologic cancer cell panel viability, ATPlite luminescence, 48 h, control line for the selectivity index; series mostly up to 57.5 µM. A digest of the protocol: as §2
For test [10], the system named is JEG-3. The description is as above. The following applies: Gynecologic cancer cell panel viability, ATPlite luminescence, 48 h; series mostly up to 57.5 µM. A digest of the protocol:
as §2

The subject of test [11] is OV90. Described as above. The following applies: Gynecologic cancer cell panel viability, ATPlite luminescence, 48 h; series mostly up to 57.5 µM. In short, it runs like this:
as §2

Test [12] concerns PA-1. The description is as above. To be noted: Gynecologic cancer cell panel viability, ATPlite luminescence, 48 h; series mostly up to 57.5 µM. In short, it runs like this:
as §2

Test [13] relates to SKOV3. The description is as above. To be noted: Gynecologic cancer cell panel viability, ATPlite luminescence, 48 h; series mostly up to 57.5 µM. In short, it runs like this: as §2
The subject of test [14] is Tov-21-G. The test is described as above. The following applies: Gynecologic cancer cell panel viability, ATPlite luminescence, 48 h; series mostly up to 57.5 µM. A digest of the protocol: as §2
Test [15] concerns Tov112D. The test is described as above. To be noted: Gynecologic cancer cell panel viability, ATPlite luminescence, 48 h; series mostly up to 57.5 µM. A digest of the protocol:
as §2

Test [16] in a line: Drug repurposing screens with cells derived from glioblastoma tumor samples (AID 1345199). Also: nearly all actives have a fitted effect of over 40% in size. The following applies: GBM patient neurospheres viability, ATP luminescence, 48 h. In short, it runs like this: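 Four patient lines of CD133+ GBM neurospheres were screened at several concentrations; hits were retested in those lines plus three slower-growing GBM lines, using 48-hour treatment and ATP-based viability.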

Test [17] concerns MKL-2. The experiment in a line: qHTS assay to identify novel small-molecules to repurpose for Merkel cell carcinoma treatment (AID 1296009). Also: nearly all actives have a fitted effect of over 60% in size. Also: potency is read from the fitted curve at half-maximal effect. The following applies: MCC and control cell lines, CellTiter-Glo viability, 72 h; series mostly up to 46 µM. A digest of the protocol:
as §1

The nature of test [18]: qHTS assay to identify inhibitors of the type 1 interferon - major histocompatibility complex class I in skeletal muscle: Counter screen cell viability and HiBit confirmation (AID 1347412). Also: potency is read from the fitted curve at half-maximal effect. As to all read-outs here: nearly all actives have a fitted effect of over 60% in size. To be noted: iHSKM muscle cells + IFN-b, HiBiT or CellTiter-Glo, 24 h; for activity change, negative = inhibition: at 45.9 µM (top of the series). A digest of the protocol:
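CRISPR HLA-B*08:01-HiBit immortalized human myoblasts (C25cl48) stimulated with 4 ng/ml IFN-beta and compounds (12-point 1:3, top 46 uM final) for 24 h at 37 C. Duplicate plates read by HiBit lytic luminescence or CellTiter Glo ATP.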

Test [19] has as its system CAOV3. The experiment in a line: Primary qHTS to identify gynecologic anti-cancer compounds using libraries of approved drugs and bioactive compounds (AID 1345084). Also: nearly all actives have a fitted effect of over 55% in size. Also: potency is read from the fitted curve at half-maximal effect. To be noted: Gynecologic cancer cell panel viability, ATPlite luminescence, 48 h; series mostly up to 57.5 µM. In short, it runs like this: as §2

Each structure is given as a SMILES string. Records with an inconclusive call do not appear. Values without a mark were called inactive. Active and inactive are the calls of the source. Calls follow the shape of the dose curve; as a rule, active = well fitted curve in the direction sought with a large enough effect; inconclusive = small, poorly fitted or top-dose-only effect, or another doubt; inactive = no such curve, though single readings can be large; an effect the other way counts as inactive or inconclusive.
% is scaled to controls: 0 for no effect and ±100 for the full control effect.

Take `O=C(O)CCc1nc(-c2ccccc2)c(-c2ccccc2)o1`: the Potency result in test [1], in test [3], in test [4], in [5], in test [6] and in test [7] was “inactive” in each case. Besides, the Potency entry in test [8], in test [9], in test [10], in test [11], in test [12] and in [13] was “inactive” throughout. The Potency result in [14] and in test [15] was “inactive” in each case. For the same molecule, the result in test [2] was inactive. Moreover, the activity, negative = cell killing in test [16] (at 45.9 µM (top of the series), tumour line B) was -13%; in test [16] (at 45.9 µM (top of the series), tumour line D) it was 3.1%; in test [16] (at 46.1 µM (top of the series), tumour line C), -11.6%.
Take `C[C@]12CCC3c4ccc(O)cc4CCC3C1CCC2=O` (some centres not stated): the Potency entry in test [1], in test [17] and in test [4] was “inactive” throughout.
`Cc1ccc(C(=O)Nc2cccc(C(F)(F)F)c2)cc1Nc1nc(-c2cccnc2)nc2c1cnn2C`: the Potency entry in test [1], in test [17] and in [4] was “inactive” each time. In addition, the activity change, negative = inhibition is -9.48% in test [18] (HiBiT) and -7.92% in [18] (Viability).
For `O=C1C(Cl)=C(NCCN2CCOCC2)C(=O)c2ncccc21`, the Potency in test [1] was 1.32 µM (active); in [17], 2.96 µM (active); in test [3], 8.33 µM (active); in test [18] (HiBiT), 5.57 µM (active); in test [18] (Viability), 5.57 µM (active).
Take `N#CC(=C(N)Sc1ccccc1N)C(C#N)=C(N)Sc1ccccc1N`: the Potency entry in test [1] and in [4] was “inactive” in each case. The Potency in test [3] was 1.05 µM (active).
With `CC[C@H]1OC(=O)[C@H](C)[C@@H](O[C@H]2C[C@@](C)(OC)[C@@H](O)[C@H](C)O2)[C@H](C)[C@@H](O[C@@H]2O[C@H](C)C[C@H](N(C)C)[C@@H]2O)[C@](C)(O)C[C@@H](C)CN(C)[C@H](C)[C@@H](O)[C@]1(C)O`, the Potency entry in [1], in [3] and in [4] was “inactive” in each case. The molecule was called inactive in [2].
Consider `O=c1cc(-c2ccccc2)oc2cc(O)c(O)c(O)c12`, for which the Potency entry in test [1] and in test [3] was “inactive” in each case.
With `CC=C(C)C(=O)O[C@H]1C(C)=C[C@]23C(=O)[C@@H](C=C(CO)[C@@H](O)[C@]12O)[C@H]1[C@@H](C[C@H]3C)C1(C)C`, the Potency entry in test [1], in [17] and in test [4] was “inactive” each time.
As to `CCNc1cc(NC2CCC(O)CC2)nc(Nc2ccc3c(ccn3Cc3ccccc3)c2)n1` (configuration not stated), the Potency entry in test [1], in test [3] and in test [4] was “inactive” throughout. Besides, the call in test [2] was inactive.
As to `COc1ccc2c(Oc3ccc(NC(=O)c4c(C)n(CC(C)(C)O)n(-c5ccccc5)c4=O)cc3F)ccnc2c1`, the Potency entry in test [1], in test [17], in test [4], in test [5], in [6] and in test [7] was “inactive” each time. The Potency result in test [8], in test [9], in test [10], in test [11], in test [12] and in test [14] was “inactive” each time. Besides, the Potency result in test [15] was “inactive”.
As for `CC(C)(C)Cn1c(N)nc2ccc(-c3[nH]c(C(C)(C)C)nc3-c3ccc(F)cc3)nc21`, the Potency entry in test [1], in test [17], in [5], in test [7], in test [8] and in [10] was “inactive” throughout. Also, the Potency entry in test [12], in [14] and in [15] was “inactive” in each case.
With `CCCCCCCCCCCC1=C(O)C(=O)C=C(O)C1=O`, the Potency in [1] and in test [4] was 2.96 µM (active) each time. Besides, the Potency result in [3] was “inactive”.
As to `CC(=O)N(C)C1(c2ccccc2)CCN(CCC[C@]2(c3ccc(Cl)c(Cl)c3)CCCN(C(=O)c3ccccc3)C2)CC1`, the Potency result in test [1] and in test [4] was “inactive” in each case. Moreover, the Potency in test [17] was 20.9 µM (active); in test [6], 22.4 µM (active); in test [13], 22.4 µM (active).
Regarding `NC(=O)c1cccc2[nH]c(-c3ccc([C@H]4CCCN4)cc3F)nc12`, the Potency in test [1] was 20.9 µM (active); in [17], 2.35 µM (active); in test [4], 20.9 µM (active); in test [5] it was 17.8 µM (active); in test [6], 12.6 µM (active); in [7], 31.6 µM (active). The Potency in [9] is 17.8 µM (active); in test [10], 14.1 µM (active); in [11], 14.1 µM (active); in test [12], 12.6 µM (active); in test [14] it was 14.1 µM (active); in [15], 12.6 µM (active).
With `CS(=O)(=O)N(Cc1ccco1)CC(O)Cn1c2ccccc2c2ccccc21` (configuration not stated), the Potency entry in test [1], in test [17], in test [4], in test [5], in test [6] and in [7] was “inactive” throughout. Moreover, the Potency entry in [8], in [9], in test [10], in test [11], in test [12] and in [13] was “inactive” throughout. In addition, the Potency result in test [14] and in test [15] was “inactive” each time.
Turning to `COc1cccc([C@@H](C)NCCCc2ccccc2Cl)c1`, the Potency entry in test [1], in [3] and in test [4] was “inactive” each time. Also, the outcome in test [2] was inactive.
As to `NC(CO)(CO)CCc1ccc(Sc2cccc(OCc3ccccc3)c2)cc1Cl`, the Potency was 13.2 µM (active) in test [1], 23.5 µM (active) in [17] and 5.26 µM (active) in test [4].
As to `O=c1cc(CN2CCOCC2)occ1OCCCCCSc1ccnc2cc(C(F)(F)F)ccc12`, the Potency result in [1], in test [17], in [14] and in test [15] was “inactive” throughout. The Potency in [9] is 31.6 µM (active).
In the case of `COc1ccc(C2CC(c3ccccc3)=NN2c2ccc(S(N)(=O)=O)cc2)cc1` (configuration not stated), the Potency entry in [1], in test [17], in test [4], in test [5], in test [19] and in [6] was “inactive” throughout. In addition, the Potency entry in test [7], in test [8], in test [9], in [10], in test [11] and in test [12] was “inactive” each time. In addition, the Potency entry in test [13], in [14] and in test [15] was “inactive” in each case.
For the molecule `O=C(O)CCC1CCC(c2cc(F)ccc2F)(S(=O)(=O)c2ccc(Cl)cc2)CC1` (configuration not stated), the Potency result in test [1] and in test [3] was “inactive” in each case.

The values are drawn from PubChem BioAssay (NCATS).
